For orientation: AC50 means the concentration at which the activity in the assay is half-maximal.

Results on 33 molecules are retold here after PubChem BioAssay (EPA / NIEHS).

Results filed as inconclusive are left out. The source made the active and inactive calls. How the source made its calls, unless noted: active means hit-call score of the fitted dose curve at least 0.9, where 1 is the maximum; inconclusive means response in the unintended direction; inactive means score below 0.9.

Assay [1] can be described thus: CCTE_Harrill_HTTr_CellCount_MCF7: CCTE's Cell Proliferation Assessment for the High-Throughput Transcriptomics (HTTr) Platform, Harrill Lab (AID 2284012).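 Further: intended direction is loss of nuclei count meaning fewer cells.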 The method, boiled down: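 For this full-screen endpoint, MCF-7 cultures received eight compound dilutions for six hours. Well nuclei counts from Hoechst imaging were analyzed relative to DMSO.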
Assay [2] in a line: ATG_ERE_CIS: Attagene CIS-FACTORIAL HepG2 Assay for Estrogen Response Element (ERE) (AID 2282940; active means hit-call score of the fitted dose curve at least 0.9, where 1 is the maximum; inactive means score below 0.9). To be noted: HepG2 ERE cis-reporter, Attagene RNA transcript; actives raise or lower the signal. The method, boiled down: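 Measuring endogenous transcription factor output, the assay doses transfected HepG2 cells for 24 hours and quantifies reporter transcripts by fluorescent RT-PCR and capillary electrophoresis, with DMSO as baseline.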

Assay [3] has as its target human Retinoic Acid Receptor gamma (RARg), RARG (gene 5916) (UniProt P13631). The assay can be described thus: ATG_RARg_TRANS: Attagene TRANS-FACTORIAL HepG2 Assay for human Retinoic Acid Receptor gamma (RARg) (AID 2283009).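 On AC50: AC50 is for reporter induction above DMSO meaning RARg activation.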 The method, boiled down: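 Gain-of-signal relative to DMSO is reported from fluorescent capillary electrophoresis of RT-PCR reporter products. These came from HepG2 cells expressing transfected RARg-GAL4 chimeras with UAS reporters, harvested 24 h after dosing.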

The target of assay [4] is human Vitamin D Receptor (VDR), VDR (gene 7421) (UniProt P11473). Briefly: ATG_VDR_TRANS: Attagene TRANS-FACTORIAL HepG2 Assay for human Vitamin D Receptor (VDR) (AID 2283022). The method, boiled down:
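RT-PCR/capillary electrophoresis read-out of reporter mRNA induction in transiently transfected HepG2; 24 h dosing; chimeric NR-Gal4 (TRANS format); gain-of-signal fit against DMSO baseline.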

Assay [5] deals with Glucocorticoid receptor (Homo sapiens) (UniProt P04150). The assay can be described thus: ATG_GR_TRANS: Attagene TRANS-FACTORIAL HepG2 Assay for human Glucocorticoid Receptor (GR) (AID 2282978).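 Further: activators score as hits since higher reporter transcript over DMSO is fitted.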 To be noted: HepG2 Attagene TRANS GR reporter, mRNA transcription. The method, boiled down: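 HepG2 cells transiently transfected with multiplexed reporter units in which chimeric NR-GAL4 proteins drive GAL4-UAS reporters; 24 h compound exposure. Reporter mRNA measured by RT-PCR, 6-FAM labelling, HpaI digestion and capillary electrophoresis; gain-of-signal fitted versus DMSO.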

The target in assay [6] is Steroid hormone receptor ERR1 (Homo sapiens) (UniProt P11474). The assay can be described thus: ATG_ERRa_TRANS: Attagene TRANS-FACTORIAL HepG2 Assay for human Estrogen-Related Receptor alpha (ERRa) (AID 2282971). The note with it: HepG2 Attagene TRANS reporter, ERRa transactivation. The method, boiled down: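 Transfected HepG2, 24 h dosing, ERRa-Gal4 chimera driving GAL4-UAS reporter. Readout: reporter mRNA via RT-PCR plus capillary electrophoresis (fluorescence). Positive direction vs DMSO control.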

The target in assay [7] is Retinoic acid receptor RXR-alpha (Homo sapiens) (UniProt P19793). The assay can be described thus: OT_NURR1_NURR1RXRa_1440: Odyssey Thera (OT) 24-hour HEK293T Protein Complementation Assay for Nurr1/retinoid X receptor (RXR) (AID 2283386). The method, boiled down:
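Cell-based binding reporter: HEK293T cells, 24 h exposure, fluorescence-detected fragment complementation, DMSO as baseline.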

Assay [8] deals with Estrogen receptor beta (Homo sapiens) (UniProt Q92731). Briefly: OT_ER_ERbERb_0480: Odyssey Thera (OT) 8-hour HEK293T Protein-Complementation Assay for Estrogen Receptor-beta/-beta Homodimer (AID 2283357). The method, boiled down:
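Homodimerization of ER-beta LBD measured by protein-fragment complementation in HEK293T; 8 h dosing; fixed, Draq5 counterstain; fluorescence intensity gain over DMSO baseline, positive fitting direction; laser scanning cytometry.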

Assay [9] shares this target. Briefly: OT_ER_ERbERb_1440: Odyssey Thera (OT) 24-hour HEK293T Protein-Complementation Assay for Estrogen Receptor-beta/-beta Homodimer (AID 2283380).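 Further: scored as signal increase over DMSO baseline for both agonists and antagonists.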 The method, boiled down: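 HEK293T cells stably expressing ER beta LBD (aa 310-547) homodimer fragment-complementation reporter, dosed 24 h. Cells formaldehyde-fixed, Draq5-stained; gain in nuclear (agonist) or nuclear plus cytoplasmic (antagonist) fluorescence versus DMSO read by laser scanning cytometry.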

Assay [10] concerns the target Peroxisome proliferator-activated receptor gamma (Homo sapiens) (UniProt P37231). Briefly: OT_PPARg_PPARgSRC1_0480: Odyssey Thera (OT) 8-hour Protein-Complementation Assay for Peroxisome Proliferator-activated Receptor Gamma / SRC-1 Co-activator (AID 2283387).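 Further: nuclear to cytoplasmic split Venus YFP fluorescence ratio reporting PPARg SRC-1 interaction.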 The method, boiled down: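 Read-out: 488 nm N/C fluorescence ratio from complemented Venus YFP fragments, ≥350 cells per image, gain-of-signal fitted against DMSO baseline. Fusions of PPARg/SRC-1 with IFP1/IFP2 expressed transiently in HEK293T; compounds applied 8 h.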

Assay [11] shares this target. The assay can be described thus: OT_PPARg_PPARgSRC1_1440: Odyssey Thera (OT) 24-hour Protein-Complementation Assay for Peroxisome Proliferator-activated Receptor Gamma/ SRC-1 Co-activator (AID 2283388).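 Further: nuclear to cytoplasmic ratio of reconstituted Venus YFP fluorescence in fixed imaged cells.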 The method, boiled down: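 Readout: nuclear-to-cytoplasmic 488 nm fluorescence ratio, ≥350 cells per image, 8 images per well, after 24 h compound exposure of HEK293T expressing PPARg/SRC-1 split-YFP fusions. Activity fitted in positive direction against DMSO.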

The nature of assay [12]: ACEA_AR_agonist_AUC_viability: ACEA Biosciences xCELLigence Real-Time Cell Analysis on Androgen Receptor Agonism for Viability (AID 2283775).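 On AC50: viability read 80 hours after compound addition.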 The method, boiled down:
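Viability endpoint from xCELLigence impedance in 22Rv1 prostate cells at 80 h. Eight-point series, 100 uM maximum final.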

A short description of assay [13]: ACEA_AR_antagonist_AUC_viability: ACEA Biosciences xCELLigence Real-Time Cell Analysis on Androgen Receptor Antagonism for Viability (AID 2283776).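 Further: 22Rv1 human prostate cancer cells growing on impedance electrode plates; area under impedance growth curve at 80 h after dosing as viability; hits lower the growth signal relative to DMSO meaning cytotoxicity.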 The method, boiled down: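 Real-time electrical impedance tracks 22Rv1 proliferation after continuous compound exposure (top 100 uM final, 1:4 steps, 8 concentrations). The 80 h area-under-curve serves as the cytotoxicity readout relative to DMSO.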

Read-out in assay [14]: Pselectin, SELP (gene 6403)
The assay can be described thus: BSK_4H_Pselectin: BioMAP Diversity Plus: 4H Assay for Pselectin Biomarker Activity (AID 2283026; active means hit-call score of the fitted dose curve at least 0.9, where 1 is the maximum; inactive means score below 0.9). To be noted: primary human endothelial cells (HUVEC); actives raise or lower the signal. The method, boiled down:
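Bidirectional fits against DMSO gave the endpoint. Cells: primary human umbilical vein endothelium, chemical-treated for 24 h before ELISA detection of P-selectin.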

Read-out in assay [15]: Macrophage colony-stimulating factor (MCSF), CSF1 (gene 1435)
The assay can be described thus: BSK_CASM3C_MCSF: BioMAP Diversity Plus: CASM3C Assay for Macrophage colony-stimulating factor (MCSF) Biomarker Activity (AID 2283044; active means hit-call score of the fitted dose curve at least 0.9, where 1 is the maximum; inactive means score below 0.9;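 further: M-CSF protein amount quantified by ELISA after 24 h exposure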). To be noted: primary human coronary artery smooth muscle cells; actives raise or lower the signal.

Read-out in assay [16]: Low-density lipoprotein receptor (LDLR), LDLR (gene 3949)
The assay can be described thus: BSK_CASM3C_LDLR: BioMAP Diversity Plus: CASM3C Assay for Low-density lipoprotein receptor (LDLR) Biomarker Activity (AID 2283045; active means hit-call score of the fitted dose curve at least 0.9, where 1 is the maximum; inactive means score below 0.9;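 further: LDLR protein level on the cell surface quantified by ELISA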). To be noted: primary human coronary artery smooth muscle cells; actives raise or lower the signal.

Read-out in assay [17]: serum amyloid A (SAA), SAA1 (gene 6288)
The assay can be described thus: BSK_CASM3C_SAA: BioMAP Diversity Plus: CASM3C Assay for serum amyloid A (SAA) Biomarker Activity (AID 2283049; active means hit-call score of the fitted dose curve at least 0.9, where 1 is the maximum; inactive means score below 0.9;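 further: SAA protein level quantified by ELISA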). To be noted: primary human coronary artery smooth muscle cells; actives raise or lower the signal.

Read-out in assay [18]: Interferon-gamma inducible Protein 10 (IP10), CXCL10 (gene 3627)
The assay can be described thus: BSK_hDFCGF_IP10: BioMAP Diversity Plus: hDFCGF Assay for Interferon-gamma inducible Protein 10 (IP10) Biomarker Activity (AID 2283053; active means hit-call score of the fitted dose curve at least 0.9, where 1 is the maximum; inactive means score below 0.9). The note with it: primary human foreskin fibroblasts; actives raise or lower the signal. The method, boiled down:
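Chemical-treated human skin fibroblasts (primary) were sampled at 24 h for IP-10 by ELISA. Both increases and decreases relative to DMSO were scored.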

Read-out in assay [19]: Vascular cell adhesion molecule 1 (VCAM1), VCAM1 (gene 7412)
The assay can be described thus: BSK_CASM3C_VCAM1: BioMAP Diversity Plus: CASM3C Assay for Vascular cell adhesion molecule 1 (VCAM1) Biomarker Activity (AID 2283055; active means hit-call score of the fitted dose curve at least 0.9, where 1 is the maximum; inactive means score below 0.9;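 further: VCAM-1 protein level quantified by ELISA on the cells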). To be noted: primary human coronary artery smooth muscle cells; actives raise or lower the signal.

Read-out in assay [20]: Macrophage colony-stimulating factor (MCSF), CSF1 (gene 1435)
Briefly: BSK_hDFCGF_MCSF: BioMAP Diversity Plus: hDFCGF Assay for Macrophage colony-stimulating factor (MCSF) Biomarker Activity (AID 2283060; active means hit-call score of the fitted dose curve at least 0.9, where 1 is the maximum; inactive means score below 0.9). The note with it: AC50: primary human foreskin fibroblasts, actives raise or lower the signal unless noted; outcome: primary human foreskin fibroblasts, actives raise or lower the signal unless noted. The method, boiled down: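 ELISA read-out of M-CSF in human dermal foreskin fibroblast cultures, 24 h after chemical dosing; gain or loss of signal fitted bidirectionally relative to DMSO baseline.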

Chain of Glucocorticoid receptor (Homo sapiens) (P04150 whole entry, looked up, the tested form may be a part): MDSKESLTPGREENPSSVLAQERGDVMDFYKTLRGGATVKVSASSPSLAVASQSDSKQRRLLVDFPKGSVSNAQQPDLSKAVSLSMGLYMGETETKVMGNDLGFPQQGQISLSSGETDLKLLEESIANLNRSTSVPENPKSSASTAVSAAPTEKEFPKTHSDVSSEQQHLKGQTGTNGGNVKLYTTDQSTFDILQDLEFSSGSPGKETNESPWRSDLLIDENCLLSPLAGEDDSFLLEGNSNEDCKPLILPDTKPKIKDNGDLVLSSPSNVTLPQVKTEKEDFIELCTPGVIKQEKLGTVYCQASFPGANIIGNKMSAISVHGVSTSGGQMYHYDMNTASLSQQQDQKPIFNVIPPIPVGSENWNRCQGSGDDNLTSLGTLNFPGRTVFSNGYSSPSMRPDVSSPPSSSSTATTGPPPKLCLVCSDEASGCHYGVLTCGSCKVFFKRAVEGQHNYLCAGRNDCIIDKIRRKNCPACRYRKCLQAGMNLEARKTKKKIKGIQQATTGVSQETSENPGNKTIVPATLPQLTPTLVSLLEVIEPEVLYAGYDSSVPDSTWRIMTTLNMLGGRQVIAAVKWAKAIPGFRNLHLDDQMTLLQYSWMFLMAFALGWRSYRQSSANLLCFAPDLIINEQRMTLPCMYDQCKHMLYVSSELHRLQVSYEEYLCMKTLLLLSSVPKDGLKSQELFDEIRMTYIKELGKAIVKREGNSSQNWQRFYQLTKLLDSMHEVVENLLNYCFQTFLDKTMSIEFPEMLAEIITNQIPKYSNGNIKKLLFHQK
Chain of Peroxisome proliferator-activated receptor gamma (Homo sapiens) (P37231 whole entry, looked up, the tested form may be a part): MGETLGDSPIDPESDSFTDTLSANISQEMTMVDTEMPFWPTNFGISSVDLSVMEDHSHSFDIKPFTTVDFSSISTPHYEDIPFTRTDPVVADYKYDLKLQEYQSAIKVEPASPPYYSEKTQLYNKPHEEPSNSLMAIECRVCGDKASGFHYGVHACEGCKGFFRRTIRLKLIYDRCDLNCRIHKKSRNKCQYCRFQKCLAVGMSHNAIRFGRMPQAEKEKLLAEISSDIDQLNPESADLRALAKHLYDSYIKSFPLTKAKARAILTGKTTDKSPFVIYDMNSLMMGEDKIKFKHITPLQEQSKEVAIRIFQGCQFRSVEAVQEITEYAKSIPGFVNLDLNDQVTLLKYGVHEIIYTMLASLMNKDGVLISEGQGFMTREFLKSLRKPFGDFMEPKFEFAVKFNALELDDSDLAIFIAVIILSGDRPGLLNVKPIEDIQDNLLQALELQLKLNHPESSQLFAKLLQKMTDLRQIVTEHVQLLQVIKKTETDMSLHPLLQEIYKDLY
Chain of Steroid hormone receptor ERR1 (Homo sapiens) (P11474 whole entry, looked up, the tested form may be a part): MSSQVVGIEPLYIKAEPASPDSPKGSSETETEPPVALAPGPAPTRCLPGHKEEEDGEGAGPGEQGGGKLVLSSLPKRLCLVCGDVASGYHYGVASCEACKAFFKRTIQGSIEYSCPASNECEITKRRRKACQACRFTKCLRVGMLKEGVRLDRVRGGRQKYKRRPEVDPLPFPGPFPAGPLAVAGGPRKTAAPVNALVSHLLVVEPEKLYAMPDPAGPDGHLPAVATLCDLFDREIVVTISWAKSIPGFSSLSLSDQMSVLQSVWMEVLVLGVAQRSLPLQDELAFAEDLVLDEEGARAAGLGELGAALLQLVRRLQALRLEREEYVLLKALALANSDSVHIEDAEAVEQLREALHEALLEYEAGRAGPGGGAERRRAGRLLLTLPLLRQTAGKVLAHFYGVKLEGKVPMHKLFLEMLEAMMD
Chain of Retinoic acid receptor RXR-alpha (Homo sapiens) (P19793 whole entry, looked up, the tested form may be a part): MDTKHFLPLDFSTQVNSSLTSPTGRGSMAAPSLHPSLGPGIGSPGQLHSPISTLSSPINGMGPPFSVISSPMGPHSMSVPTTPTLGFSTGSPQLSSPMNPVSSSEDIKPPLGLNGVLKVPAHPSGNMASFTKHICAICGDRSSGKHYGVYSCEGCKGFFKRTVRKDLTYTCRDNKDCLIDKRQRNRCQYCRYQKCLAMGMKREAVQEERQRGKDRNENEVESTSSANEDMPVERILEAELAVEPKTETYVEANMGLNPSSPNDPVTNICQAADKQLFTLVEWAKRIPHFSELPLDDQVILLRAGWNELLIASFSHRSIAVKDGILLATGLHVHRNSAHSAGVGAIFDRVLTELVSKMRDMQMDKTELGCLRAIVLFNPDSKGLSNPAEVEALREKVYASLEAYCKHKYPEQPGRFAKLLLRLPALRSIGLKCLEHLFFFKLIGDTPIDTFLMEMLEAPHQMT
Chain of human Vitamin D Receptor (VDR), VDR (gene 7421) (P11473 whole entry, looked up, the tested form may be a part): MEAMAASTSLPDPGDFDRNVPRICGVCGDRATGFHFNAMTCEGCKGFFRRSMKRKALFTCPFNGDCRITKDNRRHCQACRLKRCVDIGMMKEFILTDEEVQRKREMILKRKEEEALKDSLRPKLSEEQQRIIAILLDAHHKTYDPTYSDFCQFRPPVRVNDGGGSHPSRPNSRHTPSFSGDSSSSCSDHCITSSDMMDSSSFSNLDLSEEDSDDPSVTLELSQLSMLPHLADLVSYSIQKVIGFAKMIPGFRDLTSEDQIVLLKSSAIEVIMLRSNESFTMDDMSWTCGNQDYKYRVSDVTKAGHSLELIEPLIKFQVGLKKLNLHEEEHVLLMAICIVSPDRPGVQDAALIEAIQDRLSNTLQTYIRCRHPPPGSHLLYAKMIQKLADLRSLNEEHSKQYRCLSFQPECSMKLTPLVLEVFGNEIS
Chain of human Retinoic Acid Receptor gamma (RARg), RARG (gene 5916) (P13631 whole entry, looked up, the tested form may be a part): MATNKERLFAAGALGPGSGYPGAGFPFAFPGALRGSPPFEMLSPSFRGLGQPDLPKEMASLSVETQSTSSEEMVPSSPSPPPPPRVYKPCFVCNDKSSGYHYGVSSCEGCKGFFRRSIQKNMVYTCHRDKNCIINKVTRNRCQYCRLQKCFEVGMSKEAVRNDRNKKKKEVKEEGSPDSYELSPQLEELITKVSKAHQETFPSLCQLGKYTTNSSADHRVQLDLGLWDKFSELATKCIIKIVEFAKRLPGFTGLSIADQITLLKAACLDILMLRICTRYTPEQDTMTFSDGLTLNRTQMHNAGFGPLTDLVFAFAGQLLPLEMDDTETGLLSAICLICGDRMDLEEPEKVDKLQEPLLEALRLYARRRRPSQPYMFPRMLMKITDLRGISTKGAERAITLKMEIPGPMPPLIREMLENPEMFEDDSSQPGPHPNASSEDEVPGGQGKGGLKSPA
Chain of Estrogen receptor beta (Homo sapiens) (Q92731 whole entry, looked up, the tested form may be a part): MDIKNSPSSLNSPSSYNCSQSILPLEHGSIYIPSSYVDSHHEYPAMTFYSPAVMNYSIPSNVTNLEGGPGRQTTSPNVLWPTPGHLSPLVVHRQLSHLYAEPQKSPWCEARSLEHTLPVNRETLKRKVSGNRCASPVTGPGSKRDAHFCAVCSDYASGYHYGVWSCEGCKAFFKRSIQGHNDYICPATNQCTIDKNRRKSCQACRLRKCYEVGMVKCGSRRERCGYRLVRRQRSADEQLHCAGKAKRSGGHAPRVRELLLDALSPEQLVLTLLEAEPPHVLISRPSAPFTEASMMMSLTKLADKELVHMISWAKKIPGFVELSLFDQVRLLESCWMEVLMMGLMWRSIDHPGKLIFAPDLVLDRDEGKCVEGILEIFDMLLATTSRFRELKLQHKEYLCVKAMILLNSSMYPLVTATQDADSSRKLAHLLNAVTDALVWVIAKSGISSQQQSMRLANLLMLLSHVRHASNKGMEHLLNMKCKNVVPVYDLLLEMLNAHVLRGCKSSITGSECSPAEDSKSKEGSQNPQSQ

Turning to `CC1=C(CC(=O)O)c2cc(F)ccc2/C1=C\c1ccc(S(C)=O)cc1` (centres undefined), the outcome in assay [1] was inactive.

For `CC(C)CC(=O)O`, the call in assay [2], in assay [3] and in [4] was inactive.

`CCCC(=O)OC/C=C(\C)CCC=C(C)C`: the call in assay [2], in assay [5] and in [4] was inactive.

Consider `CCCCC(CC)COC(=O)CS` (centres undefined), for which the call in [6] was inactive. Besides, the AC50 in [7] is 16 µM (active).

With `COC(=O)CCSCCC(=O)OC`, the outcome in [3] was inactive.

Take `CCCOCCC`: the molecule was called inactive in [2], in assay [5] and in assay [3].

In the case of `Cc1ccccc1S(=O)(=O)O`, the result in [8] and in [9] was inactive.

In the case of `O=C(Oc1ccccc1)c1ccccc1`, the molecule was called inactive in assay [3], in assay [8], in [9], in [7], in assay [10] and in assay [11]. The call in [12], in [13] and in assay [1] was inactive.

In the case of `CCCC(=O)OC`, the result in assay [2] and in assay [4] was inactive.

Turning to `Nc1nnc(-c2ccc([N+](=O)[O-])o2)o1`, the molecule was classed as inactive in [2].

As for `Cc1cc2nc3c(=O)[nH]c(=O)nc-3n(C[C@H](O)[C@H](O)[C@H](O)CO)c2cc1C`, the half-maximal activity concentration (AC50) in assay [8] is 11.8 µM (active); in [9], 24.1 µM (active); in [7] it was 11 µM (active). Besides, the molecule was classed as inactive in [13].

With `Clc1ccccn1`, the molecule was called inactive in [3] and in assay [1].

For the molecule `CCC(C)NC(N)=O` (centres undefined), the call in assay [2] was inactive.

`C=C(C)C(=O)OCCCCCC`: in assay [2], the result was inactive.

Consider `C=C(C)C(=O)OCC1CCCO1` (centres undefined), for which the outcome in assay [5] was inactive.

`CN1CCCC1`: the molecule was called inactive in assay [2] and in assay [3].

For the molecule `CCCCCCC1CCCC(=O)O1` (centres undefined), the molecule was classed as inactive in [6] and in assay [4].

As for `CC=CC(=O)O`, the outcome in [6] and in assay [3] was inactive.

For `Cc1cc(O)cc(C)c1Cl`, the molecule was called inactive in assay [5], in assay [3], in [7], in [10], in assay [11] and in assay [1]. Besides, the AC50 in assay [8] was 25 µM (active); in [9], 31.6 µM (active); in assay [12] it was 3.98 µM (active); in assay [13], 8.88 µM (active).

`CCc1cc(C(N)=S)ccn1`: the molecule was called inactive in [4] and in assay [1].

Turning to `CCC(C)C1N=C(C)C(C)S1` (centres undefined), the outcome in assay [6] and in assay [5] was inactive.

In the case of `C/C=C(\C)C(=O)OCC/C=C\CC`, the molecule was classed as inactive in assay [4].

Regarding `CC(=O)CCc1ccccc1`, the molecule was called inactive in [4].

Take `CCCCCCCC#N`: the molecule was called inactive in assay [6] and in assay [3].

In the case of `NC(=O)c1ccc(N)cc1`, the call in [2] and in assay [4] was inactive.

For the molecule `O=C1NC(=O)C2CC=CCC12` (centres undefined), the result in assay [3], in [8], in [9], in assay [7], in assay [12] and in [13] was inactive.

Regarding `c1ccc(CNc2ncnc3nc[nH]c23)cc1`, the molecule was called inactive in assay [3], in assay [8], in assay [9], in [12], in assay [13] and in assay [1].

As for `O=C(O)c1nc(Cl)c(Cl)c(Cl)c1Cl`, the molecule was classed as inactive in [5] and in assay [4].

`CCCCCCCCCCCCCCCCCC[N+](C)(C)C`: the molecule was classed as inactive in assay [2], in assay [16] and in [17]. Moreover, the AC50 in assay [6] was 33.8 µM (active); in assay [3], 34.4 µM (active); in [14] it was 1.34 µM (active); in [15], 3.45 µM (active); in assay [18], 2.67 µM (active); in [19] it was 3.73 µM (active). Besides, in assay [20], the AC50 was 3.11 µM (active).

`O=C(OCc1ccccc1)c1ccccc1`: the result in assay [6], in assay [5], in assay [10] and in [11] was inactive.

In the case of `C=CCOC(=O)C(=C)C`, the molecule was called inactive in [6], in assay [5] and in assay [3].

`O=C1CCCCCCCCCCCCCC1`: the result in [2] and in assay [4] was inactive.

Take `COC(=O)/C=C\C(=O)OC`: the molecule was called inactive in assay [6], in [4], in assay [14], in [15], in assay [16] and in assay [17]. Also, the outcome in assay [18] and in [20] was inactive. In addition, the half-maximal activity concentration (AC50) in assay [19] was 20 µM (active).
